In the library only some 6.1% were active in any assay of this set; here they are far more common.
DRD3 antagonist: antagonists of human D3 dopamine receptor; P35462; D3R cells, DiscoveRx beta-arrestin luminescence, antagonist mode; hits give low values; max response, negative = inhibition, %; 360,000 tested, 2.5% active; AID 652054; in the data active = max response below about -50%; inconclusive = no clear call, values can overlap the other calls
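Cells expressing the human receptor were seeded at 1500 cells/well, incubated overnight at 37 degrees C in 5% CO2, then exposed to library compounds with dopamine controls for 90 minutes at 37 degrees C before luminescent detection.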
D3 ag: activates the human D3 dopamine receptor; max activation, %; P35462; 410,000 tested, 0.58% active; D3R DiscoveRx beta-arrestin cells, luminescence, 90 min; in the data active = max activation above about 30%
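Agonist-mode cell screen: cells plated at 1500/well and incubated overnight at 37 °C, then exposed to library compounds for 90 min at 37 °C. Detection reagent was added for 30–60 min at room temperature, and luminescence was read.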
D1 antag: human D1 dopamine receptor antagonism; HEK293 TREx D1 cells, calcium flux, dopamine EC80; hits give low values; P21728; 360,000 tested, 3.2% active; AID 504652; activity change, negative = inhibition, % at 10 µM; in the data active = activity change below about -30%
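Tetracycline-induced HEK293 T-REx cells with force-coupled D1 receptor were loaded with a no-wash calcium dye. Compound was added after a 10 s baseline and read kinetically for 180 s; EC80 dopamine was then added and calcium flux followed another 180 s.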
ERG Ets-DNA blk: blocks human ERG Ets domain binding to DNA; Potency, µM (series often up to 76.9 µM), most hits filed as inhibitors; fluorescence polarization, His-ERG Ets domain / labelled DNA; 370,000 tested, 0.028% active; P11308; active = well fitted inhibition curve with a large enough effect in the polarisation, with a control signal flat; inconclusive = small, poorly fitted or top-dose-only effect, or effect the other way, or a change in a side signal; inactive = no such curve, though single readings can be large or run the other way; the % refers to the polarisation;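 note: polarization taken with two DNA probes labelled with fluorescein and Texas red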
Target sequence (P11308 whole entry, looked up, the tested form may be a part): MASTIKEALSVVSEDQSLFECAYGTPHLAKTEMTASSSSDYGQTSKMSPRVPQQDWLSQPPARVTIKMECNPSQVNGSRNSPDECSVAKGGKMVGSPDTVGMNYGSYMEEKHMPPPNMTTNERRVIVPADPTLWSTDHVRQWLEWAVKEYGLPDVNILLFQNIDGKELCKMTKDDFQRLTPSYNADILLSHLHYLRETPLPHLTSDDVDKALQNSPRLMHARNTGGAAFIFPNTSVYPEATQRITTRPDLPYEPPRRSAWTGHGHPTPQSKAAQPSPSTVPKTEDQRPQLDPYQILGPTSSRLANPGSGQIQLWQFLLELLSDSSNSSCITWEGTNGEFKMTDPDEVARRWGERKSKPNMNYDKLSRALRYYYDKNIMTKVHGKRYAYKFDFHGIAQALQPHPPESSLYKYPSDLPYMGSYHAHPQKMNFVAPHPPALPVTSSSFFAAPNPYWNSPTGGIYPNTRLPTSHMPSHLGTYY
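His-tagged ERG Ets domain (1 uM in the protein solution; 300mM KCl, 50mM Tris-HCl, 1mM EDTA, 1mM DTT, pH 7.5) received compound, then a probe mix of 5 nM fluorescein-DNA and 100nM Texas-615-DNA. Fluorescence polarization was read for both dyes.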
D1 PAM: potentiators of human D1 dopamine receptor | 360,000 tested, 0.036% active | potentiation, % at 10 µM | HEK293 TREx D1 cells, calcium flux, dopamine EC20 potentiation | P21728 | AID 504651; in the data active = potentiation above about 30%
D1 agonist: activates the human D1 dopamine receptor; P21728; 360,000 tested, 1% active; activation, % at 2 µM; HEK293 T-REx D1 cells, calcium flux, agonist mode; in the data active = activation above about 30%
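Tetracycline-induced HEK293 TREx D1 cells, force-coupled to calcium signalling, were dye-loaded with a no-wash calcium kit. Compound was pin-added after a 10 s baseline. Fluorescence was read kinetically at 1 cycle/s for 180 s, with calcium rises flagged as agonism.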
Numbers stand for hits.

Screening CCN1CCCC1CNC(=O)c1cc2c(OC)cccc2[nH]1 (stereo unspecified) returned DRD3 antagonist inactive, D3 ag inactive, D1 antag inactive, ERG Ets-DNA blk inactive, D1 PAM inactive and D1 agonist inactive.
O=C(Cn1cnc2ccccc2c1=O)Nc1cccc(-c2nnc3n2CCCCC3)c1 was read as DRD3 antagonist -51, D3 ag inactive, D1 antag inactive, ERG Ets-DNA blk inactive, D1 PAM inactive and D1 agonist inactive.
COc1ccccc1N1CCN(C(=O)CNS(=O)(=O)c2ccc(Br)s2)CC1 was read as DRD3 antagonist inactive, D3 ag inactive, D1 antag inactive, ERG Ets-DNA blk inactive, D1 PAM inactive and D1 agonist inactive.
For COc1ccc(C(=O)CSc2nnc(CN3CCCCC3)n2-c2ccc(Cl)cc2)cc1OC the results were DRD3 antagonist inactive, D3 ag inactive, D1 antag inactive, ERG Ets-DNA blk inactive, D1 PAM inactive and D1 agonist inactive.
CCOC(=O)C1CCCN(CCC(=O)Nc2ccc(C)cc2)C1 (stereo unspecified) was read as DRD3 antagonist -71, D3 ag inactive, D1 antag inactive, ERG Ets-DNA blk inactive, D1 PAM inactive and D1 agonist inactive.
Screening CN(C)c1cccc(C(=O)NN2C(=O)NC3(CCCCC3)C2=O)c1 returned DRD3 antagonist inactive, D3 ag inactive, D1 antag inactive, D1 PAM inactive and D1 agonist inactive.
O=C(COC(=O)CNC(=O)c1ccccc1F)Nc1cccc(S(=O)(=O)N2CCCCCC2)c1 was read as DRD3 antagonist inactive, D3 ag inactive, D1 antag inactive, ERG Ets-DNA blk inactive, D1 PAM inactive and D1 agonist inactive.
For Cc1ccc(C(=O)/C=C/c2cc(Br)cc(Br)c2O)o1 the results were DRD3 antagonist inactive, D3 ag inactive, D1 antag inactive, ERG Ets-DNA blk inactive, D1 PAM inactive and D1 agonist 43.2.
O=C(CCC(=O)N/N=C/c1cc(Cl)cc(Cl)c1O)NCc1ccccc1 was read as DRD3 antagonist -54, D3 ag inactive, D1 antag inactive, ERG Ets-DNA blk inactive, D1 PAM inactive and D1 agonist inactive.
O=C(c1ccccc1)c1ccc(N2CCNCC2)cc1 was read as D1 antag -74.5, D1 PAM inactive and D1 agonist inactive.
For CCCCN(Cc1nc2ccccc2c(=O)[nH]1)C(=O)COc1ccc(F)cc1Cl the results were DRD3 antagonist inactive, D3 ag inactive, D1 antag -41.7, ERG Ets-DNA blk inactive, D1 PAM inactive and D1 agonist inactive.
Cc1cc(Cl)ccc1Oc1ncc(CN2CCN(c3ccccc3)CC2)s1 was read as DRD3 antagonist inactive, D3 ag inactive, D1 antag inactive, ERG Ets-DNA blk inactive, D1 PAM inactive and D1 agonist inactive.
`N=c1sccn1CC(=O)Nc1cc(Cl)ccc1Oc1ccccc1` gave DRD3 antagonist inconclusive, D3 ag inactive, D1 antag inactive, ERG Ets-DNA blk inactive, D1 PAM inactive and D1 agonist 55.5.
COc1ccc(Cl)cc1NC(=O)Nn1cnnc1 was read as DRD3 antagonist inactive, D3 ag inactive, D1 antag inactive, ERG Ets-DNA blk inactive, D1 PAM inactive and D1 agonist inactive.
O=C(CCl)N(c1ccccc1)C1CCCCC1 was read as DRD3 antagonist -65, D3 ag inactive, D1 antag inactive, ERG Ets-DNA blk inactive, D1 PAM inactive and D1 agonist inactive.
For Nc1nnnn1/N=C/c1ccc(N2CCCCC2)c([N+](=O)[O-])c1 the results were DRD3 antagonist -54, D3 ag inactive, D1 antag inactive, ERG Ets-DNA blk inactive, D1 PAM inactive and D1 agonist inactive.
COc1ccccc1S(=O)(=O)Cc1ccc(C(=O)NCCCN2CCN(c3ccc(F)cc3)CC2)o1 was read as DRD3 antagonist -77, D3 ag inactive, D1 antag -62, ERG Ets-DNA blk inactive, D1 PAM inactive and D1 agonist inactive.
O=C(COC(=O)c1cc(S(=O)(=O)N2CCOCC2)ccc1F)NC1CCCCC1 was read as DRD3 antagonist inactive, D3 ag inactive, D1 antag inactive, ERG Ets-DNA blk inactive, D1 PAM inactive and D1 agonist inactive.
Screening O=C(Nc1ccc(Cl)cc1)c1ccc2c(=O)n3c(nc2c1)CCCCC3 returned DRD3 antagonist inactive, D3 ag inactive, D1 antag -59.2, ERG Ets-DNA blk inactive, D1 PAM inactive and D1 agonist inactive.

Compound activity from PubChem BioAssay.
